Test results published in PubChem BioAssay.
Inconclusive results are not listed. Calls of active or inactive are those of the source.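 How the source made its calls, unless noted: active means percent response above a set limit, the screen-wide mean plus 3 SD (cut at about 130% in these data); inactive means the rest.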

Legend:
[1] = rapamycin-like changes in RPL19A-GFP expression – cell-based, S. cerevisiae, multiplex flow cytometry, primary screen (AID 1862; in the data active means percent of DMSO control GFP below about 86%;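 further: lower values mimic rapamycin by blocking the RPL19A rise seen in DMSO cells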); settings: S. cerevisiae RPL19A-GFP strain, flow cytometry fluorescence, 3 h; at 10 µM; stronger effect = lower value
[2] = TOR pathway GLN3 branch reporter MEP2-GFP changes – S. cerevisiae, multiplex flow cytometry, primary screen (AID 1867;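 active means GFP response, as percent of the DMSO control, above the screen-wide mean plus 3 SD, about 139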;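 further: median GFP channel fluorescence of barcode-gated MEP2-GFP cells measured by flow cytometry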); settings: S. cerevisiae MEP2-GFP strain, 3 h, at 10 µM, stronger effect = higher value, 100% means same as DMSO wells
[3] = TOR pathway RTG branch CIT2 reporter changes – S. cerevisiae, GFP fusion, multiplex flow cytometry, primary screen (AID 1870);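 further: barcoded CIT2-GFP strain pooled with four other GFP strains with rapamycin as positive control; median GFP fluorescence per well over plate mean of DMSO wells so 100% = DMSO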; settings: S. cerevisiae CIT2-GFP expression, 3 h, at 10 µM, stronger effect = higher value
[4] = TOR pathway LAP4-GFP level changes – S. cerevisiae, multiplex flow cytometry, primary screen (AID 1873;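 active means GFP signal, as percent of the solvent control, above the screen mean plus 3 SD, about 149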); settings: S. cerevisiae LAP4-GFP expression, 3 h, at 10 µM, stronger effect = higher value
[5] = yeast AGP1-GFP level changes, GLN3 branch – cell-based, multiplex flow cytometry, S. cerevisiae, primary screen (AID 1887;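 active means GFP signal above the screen-wide mean plus 3 SD, that is over about 124.5% of the solvent control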;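 further: AGP1-GFP fusion strain of S. cerevisiae within a five-strain barcoded multiplex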); settings: 3 h, at 10 µM, stronger effect = higher value
[6] = reduced mouse 2C T cell binding to pMHC/ICAM-1 vesicles – MLPCN validation set, flow cytometry, LFA-1/ICAM-1 modulator project, pilot screen (AID 2523;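 active means response below a set limit, under 55% cells CD8-positive and vesicle-bound, and CD8 cells' 90th-percentile brightness under 279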;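 on vesicle binding response: mean PE anti-B7-1 fluorescence of CD8+ cells relative to row control; 100% = QL9-loaded vesicles with DMSO vehicle in the same plate row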); settings: 2C mouse CD8+ T cells, at 7 µM, stronger effect = lower value; double positive events: measured here: CD8+/vesicle+ event percentage
[7] = target: Integrin beta-1 (Homo sapiens) + Integrin alpha-4 (Homo sapiens) (UniProt P13612+P05556); experiment: alpha4beta1 integrin LIBS antibody binding reduction – U937 cells, HUTS-21 mAb, flow cytometry, validation set, VLA-4 allosteric modulator project, pilot screen (AID 2674;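 active means inhibition above 50%, about 3 SD of the validation set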;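 further: antibody binding induced by the VLA-4 ligand LDV present at three times its Kd; 0% = LDV ligand with antibody and no compound and 100% = antibody without LDV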); settings: HUTS-21 LIBS mAb binding, at 6.7 µM, stronger effect = higher value, binding induced by LDV ligand
Sequence of Integrin beta-1 (Homo sapiens) + Integrin alpha-4 (Homo sapiens) (P05556 whole entry, looked up): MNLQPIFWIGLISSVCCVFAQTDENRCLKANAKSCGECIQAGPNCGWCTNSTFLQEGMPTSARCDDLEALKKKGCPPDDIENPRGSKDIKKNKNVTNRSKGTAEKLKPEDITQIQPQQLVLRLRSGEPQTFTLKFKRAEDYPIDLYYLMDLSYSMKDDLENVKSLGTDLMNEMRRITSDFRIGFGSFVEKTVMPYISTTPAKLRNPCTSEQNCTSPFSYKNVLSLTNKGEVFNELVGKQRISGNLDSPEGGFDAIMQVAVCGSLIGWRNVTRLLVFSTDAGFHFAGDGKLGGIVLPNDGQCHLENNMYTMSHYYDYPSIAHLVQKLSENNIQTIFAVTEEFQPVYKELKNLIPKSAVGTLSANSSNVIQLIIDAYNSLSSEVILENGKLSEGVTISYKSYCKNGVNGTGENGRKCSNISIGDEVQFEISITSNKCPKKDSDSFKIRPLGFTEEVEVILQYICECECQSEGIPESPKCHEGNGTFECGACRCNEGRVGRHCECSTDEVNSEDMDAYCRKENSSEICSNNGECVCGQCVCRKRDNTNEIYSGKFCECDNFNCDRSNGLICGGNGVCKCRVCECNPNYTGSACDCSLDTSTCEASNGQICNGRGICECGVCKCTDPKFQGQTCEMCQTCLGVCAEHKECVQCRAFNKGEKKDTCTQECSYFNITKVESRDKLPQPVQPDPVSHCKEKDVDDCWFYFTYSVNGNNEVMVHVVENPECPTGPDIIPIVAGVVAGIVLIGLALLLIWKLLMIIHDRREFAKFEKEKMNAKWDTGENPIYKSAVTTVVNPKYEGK
Sequence of Integrin beta-1 (Homo sapiens) + Integrin alpha-4 (Homo sapiens) (P13612 whole entry, looked up): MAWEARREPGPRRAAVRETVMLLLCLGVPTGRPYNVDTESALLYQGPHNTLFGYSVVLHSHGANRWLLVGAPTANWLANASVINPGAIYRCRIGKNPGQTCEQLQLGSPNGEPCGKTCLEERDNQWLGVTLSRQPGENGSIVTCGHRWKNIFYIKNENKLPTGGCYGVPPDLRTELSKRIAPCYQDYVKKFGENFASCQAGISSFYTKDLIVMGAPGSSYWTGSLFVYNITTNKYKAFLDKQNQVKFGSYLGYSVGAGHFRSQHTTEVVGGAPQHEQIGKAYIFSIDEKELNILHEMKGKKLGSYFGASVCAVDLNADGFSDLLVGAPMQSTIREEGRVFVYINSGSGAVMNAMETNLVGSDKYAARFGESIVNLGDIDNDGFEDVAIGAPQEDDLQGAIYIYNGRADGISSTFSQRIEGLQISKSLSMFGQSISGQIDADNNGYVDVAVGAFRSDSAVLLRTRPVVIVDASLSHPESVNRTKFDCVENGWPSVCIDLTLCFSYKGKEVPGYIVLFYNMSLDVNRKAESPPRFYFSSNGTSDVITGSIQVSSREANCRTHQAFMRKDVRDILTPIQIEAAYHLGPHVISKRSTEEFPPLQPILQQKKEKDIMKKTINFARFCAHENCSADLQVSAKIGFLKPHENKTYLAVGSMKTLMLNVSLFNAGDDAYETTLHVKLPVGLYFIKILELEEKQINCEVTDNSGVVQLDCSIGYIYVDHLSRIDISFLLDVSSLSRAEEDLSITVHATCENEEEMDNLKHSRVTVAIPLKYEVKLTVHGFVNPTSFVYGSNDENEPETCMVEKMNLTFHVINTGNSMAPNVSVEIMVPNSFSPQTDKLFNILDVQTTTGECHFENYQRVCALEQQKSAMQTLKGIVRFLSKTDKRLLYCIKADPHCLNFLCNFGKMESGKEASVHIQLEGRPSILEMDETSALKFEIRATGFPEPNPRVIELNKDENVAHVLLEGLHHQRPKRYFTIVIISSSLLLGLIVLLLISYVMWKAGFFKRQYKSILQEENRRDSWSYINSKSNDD

[8] = target: Beta-adrenergic receptor kinase 1 (Homo sapiens) (UniProt P25098); experiment: GRK2 binders displacing RNA aptamer, biochemical, validation, human GRK2, bead flow cytometry (AID 488806;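 active means aptamer binding inhibition above 30%, about 3 SD of noise from non-fluorescent compounds; inactive means inhibition at or below 30%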); settings: bead-bound GRK2, FAM-aptamer displacement, at 10 µM, stronger effect = higher value
Sequence of Beta-adrenergic receptor kinase 1 (Homo sapiens) (P25098 whole entry, looked up): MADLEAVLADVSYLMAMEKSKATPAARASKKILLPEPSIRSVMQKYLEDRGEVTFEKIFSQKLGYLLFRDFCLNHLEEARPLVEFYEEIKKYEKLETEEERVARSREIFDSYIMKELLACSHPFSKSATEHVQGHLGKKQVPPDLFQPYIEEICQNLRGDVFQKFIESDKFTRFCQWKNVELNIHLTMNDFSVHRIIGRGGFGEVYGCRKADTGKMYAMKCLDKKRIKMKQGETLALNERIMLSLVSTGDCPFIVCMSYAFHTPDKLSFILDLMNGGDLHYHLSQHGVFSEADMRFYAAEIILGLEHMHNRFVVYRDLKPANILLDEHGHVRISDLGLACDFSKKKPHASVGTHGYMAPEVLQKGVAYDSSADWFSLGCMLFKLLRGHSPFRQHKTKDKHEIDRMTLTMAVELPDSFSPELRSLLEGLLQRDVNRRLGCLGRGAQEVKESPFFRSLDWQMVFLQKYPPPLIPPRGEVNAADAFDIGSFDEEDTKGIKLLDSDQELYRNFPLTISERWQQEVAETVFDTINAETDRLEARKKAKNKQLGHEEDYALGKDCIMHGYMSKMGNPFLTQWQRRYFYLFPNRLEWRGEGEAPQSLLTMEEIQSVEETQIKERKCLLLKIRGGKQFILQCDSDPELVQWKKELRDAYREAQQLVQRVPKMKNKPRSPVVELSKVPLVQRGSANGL

[9] = target: Beta-2 adrenergic receptor (Homo sapiens) (UniProt P07550); experiment: agonist-induced loss of surface beta2AR – cell-based, FAP fluorogen, flow cytometry, validation set, pilot screen (AID 504459;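 active means percent response above 42, roughly 3 SD of non-fluorescent test compounds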;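 further: agonist-driven loss of surface beta2AR via internalization measured by FAP dye flow cytometry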); settings: Am2.2-beta2AR cells, at 10 µM, stronger effect = higher value
Sequence of Beta-2 adrenergic receptor (Homo sapiens) (P07550 whole entry, looked up): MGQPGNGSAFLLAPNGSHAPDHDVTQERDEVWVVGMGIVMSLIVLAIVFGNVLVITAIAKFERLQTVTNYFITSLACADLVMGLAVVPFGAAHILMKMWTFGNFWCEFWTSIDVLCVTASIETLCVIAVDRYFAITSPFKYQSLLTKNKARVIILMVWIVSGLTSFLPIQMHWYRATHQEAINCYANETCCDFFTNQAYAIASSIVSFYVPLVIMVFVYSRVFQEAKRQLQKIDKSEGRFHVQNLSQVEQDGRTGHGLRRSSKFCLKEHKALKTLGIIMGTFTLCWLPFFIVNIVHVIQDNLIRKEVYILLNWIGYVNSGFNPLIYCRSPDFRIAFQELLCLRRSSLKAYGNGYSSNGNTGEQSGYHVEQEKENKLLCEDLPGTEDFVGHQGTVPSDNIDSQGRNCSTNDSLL

[10] = target: AP-2 complex subunit beta (Homo sapiens) (UniProt P63010); experiment: beta-arrestin/AP2 interaction blockers – biochemical, validation set, GST-AP2 beads, flow cytometry, pilot screen (AID 504541;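 active means inhibition above 54%, about 3 SD of non-fluorescent compounds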;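 further: AP2 carries R879A mutation and is captured from E. coli lysate; bead-bound FITC arrestin peptide fluorescence measuring arrestin peptide binding to AP2; 0% = DMSO wells and 100% = excess unlabeled arrestin peptide control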); settings: FITC arrestin peptide, at 10 µM, stronger effect = higher value, AP2 beta2 appendage fragment, R879A mutant
Sequence of AP-2 complex subunit beta (Homo sapiens) (P63010 whole entry, looked up, the tested form may be a part, one chain of several): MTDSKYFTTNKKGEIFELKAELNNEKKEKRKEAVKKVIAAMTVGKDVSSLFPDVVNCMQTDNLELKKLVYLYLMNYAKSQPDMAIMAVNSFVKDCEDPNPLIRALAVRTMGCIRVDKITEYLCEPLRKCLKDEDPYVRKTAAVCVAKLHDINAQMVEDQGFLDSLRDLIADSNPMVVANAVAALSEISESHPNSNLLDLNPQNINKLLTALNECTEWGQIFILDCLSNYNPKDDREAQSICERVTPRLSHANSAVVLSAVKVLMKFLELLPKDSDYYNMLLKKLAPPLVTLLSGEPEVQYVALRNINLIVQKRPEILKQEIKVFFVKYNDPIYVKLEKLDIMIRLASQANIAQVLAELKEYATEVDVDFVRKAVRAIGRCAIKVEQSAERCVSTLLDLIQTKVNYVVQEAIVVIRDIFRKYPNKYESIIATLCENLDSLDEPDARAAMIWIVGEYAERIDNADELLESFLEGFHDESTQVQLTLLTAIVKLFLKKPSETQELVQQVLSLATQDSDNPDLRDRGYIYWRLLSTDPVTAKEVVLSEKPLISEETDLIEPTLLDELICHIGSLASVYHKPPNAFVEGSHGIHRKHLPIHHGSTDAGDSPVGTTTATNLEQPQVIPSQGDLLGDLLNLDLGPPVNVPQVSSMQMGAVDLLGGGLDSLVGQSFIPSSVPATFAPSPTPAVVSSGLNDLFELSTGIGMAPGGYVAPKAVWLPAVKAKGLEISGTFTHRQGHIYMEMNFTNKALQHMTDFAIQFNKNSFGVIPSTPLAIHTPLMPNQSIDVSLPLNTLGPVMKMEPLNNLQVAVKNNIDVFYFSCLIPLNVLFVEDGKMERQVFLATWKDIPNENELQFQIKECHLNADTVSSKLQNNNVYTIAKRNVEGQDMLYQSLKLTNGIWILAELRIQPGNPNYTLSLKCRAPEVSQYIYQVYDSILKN

[11] = cytosolic pH regulators acting via V-ATPase – S. cerevisiae, pHLuorin, HTS validation (AID 504600; in the data active means response above about 15%;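 further: plate controls were DMSO for no effect and reference compound for full effect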); settings: V-ATPase proton transport, at 10 µM, stronger effect = higher value
[12] = system: anti-desmoglein-3 scFv antibody binding to human DSG3; experiment: blockers of pathogenic pemphigus antibody–desmoglein-3 binding – biochemical, validation compound set, bead-based, flow cytometry, pilot screen (AID 588368;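 active means binding below the plate cutoff, the plate median minus 3 SD, with a reading above zero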;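 further: signal is the median channel fluorescence of bead-bound GFP antibody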); settings: Protein G beads, DSG3-Fc, scFv-GFP binding, at 10 µM, stronger effect = lower value
[13] = Nile Red efflux blockade in pump-expressing yeast – validation compound set, multiplex, phenotypic, pilot screen (AID 588506;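 active means efflux inhibition above 0.42, the validation set average plus 4 SD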;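 further: Nile Red retained in cells so higher fluorescence means more efflux inhibition; 0 = negative control wells and 1 = enniatin B 25 µM full block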); settings: S. cerevisiae pump-expressing triplex, Nile Red efflux flow cytometry; at 10 µM; stronger effect = higher value; the pumps come from Candida albicans
[14] = target: ATP-binding cassette sub-family B member 6 (Homo sapiens) (UniProt Q9NP58); experiment: blockers of ABCB6-driven porphyrin uptake – K562-ABCB6 cells, flow cytometry, validation set, pilot screen (AID 588550;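 active means inhibition above the screen-wide mean plus 3 SD, about 51%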;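 further: 0% = DMSO wells and 100% = benzethonium chloride 70 µM positive control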); settings: K562-ABCB6 porphyrin accumulation, 1 h, at 10 µM, stronger effect = higher value
Sequence of ATP-binding cassette sub-family B member 6 (Homo sapiens) (Q9NP58 whole entry, looked up): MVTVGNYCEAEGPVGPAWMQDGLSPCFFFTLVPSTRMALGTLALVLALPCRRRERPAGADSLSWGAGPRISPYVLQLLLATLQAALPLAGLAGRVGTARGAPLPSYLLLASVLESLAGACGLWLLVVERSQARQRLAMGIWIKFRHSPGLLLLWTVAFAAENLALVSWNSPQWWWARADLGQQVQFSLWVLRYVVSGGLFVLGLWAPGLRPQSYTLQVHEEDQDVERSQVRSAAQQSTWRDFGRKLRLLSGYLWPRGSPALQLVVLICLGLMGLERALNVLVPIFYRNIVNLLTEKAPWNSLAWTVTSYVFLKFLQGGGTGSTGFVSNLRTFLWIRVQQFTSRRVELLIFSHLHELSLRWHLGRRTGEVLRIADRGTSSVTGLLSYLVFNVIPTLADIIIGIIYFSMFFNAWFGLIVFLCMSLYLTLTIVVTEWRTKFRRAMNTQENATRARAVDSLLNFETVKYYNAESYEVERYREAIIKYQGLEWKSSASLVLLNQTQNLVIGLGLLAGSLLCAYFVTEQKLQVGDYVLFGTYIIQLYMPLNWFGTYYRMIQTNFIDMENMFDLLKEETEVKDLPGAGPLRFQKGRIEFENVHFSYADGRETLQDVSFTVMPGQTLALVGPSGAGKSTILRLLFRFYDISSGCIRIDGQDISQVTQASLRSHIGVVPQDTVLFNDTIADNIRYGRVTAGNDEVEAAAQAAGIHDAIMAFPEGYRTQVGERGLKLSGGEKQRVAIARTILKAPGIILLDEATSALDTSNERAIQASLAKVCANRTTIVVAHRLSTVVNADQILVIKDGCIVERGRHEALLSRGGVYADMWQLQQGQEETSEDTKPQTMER

[15] = AML differentiation inducers, ER-HoxA9 marrow cells – cell-based, GFP/MAC1 double positive, flow cytometry, validation set, primary screen (AID 588685;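 active means differentiation response of at least 50%, scaled between solvent and reference control, from cells with both markers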;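 further: compound exposure lasts four days before antibody staining and flow analysis; 0% = DMSO wells and 100% = 5 µM fulvestrant positive control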); settings: stronger effect = higher value, normalized: vehicle 0, fulvestrant 100
[16] = calorie-restriction mimetic ROS inhibitors, yeast – validation compound set, pilot screen (AID 2706;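 active means superoxide response below 65% of plate, a cut near 3 SD across the whole screen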;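 further: yeast exposed to compound for one week at 30 degrees C before staining; 100% = mean of all compound wells on the same plate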); settings: S. cerevisiae aging, superoxide DHE fluorescence; at 10 µM, stronger effect = lower value

| Structure (SMILES) | percent of DMSO control GFP [1] | GFP response vs DMSO [2] | percent response of DMSO control [3] | GFP response vs DMSO [4] | GFP response, % of DMSO [5] | double positive events [6] [%] | vesicle binding response [6] | inhibition [7] | aptamer binding inhibition [8] | response [9] | inhibition [10] | response [11] | binding (% of control) [12] | efflux inhibition (fraction of control) [13] | inhibition [14] | differentiation response [15] | superoxide response (% of plate) [16] |
| --- | --- | --- | --- | --- | --- | --- | --- | --- | --- | --- | --- | --- | --- | --- | --- | --- | --- |
| CN(C)CCOC(C)(c1ccccc1)c1ccccn1 (configuration not stated) | 100% (inactive) | 104% (inactive) | 93.1% (inactive) | 83.5% (inactive) | 93.7% (inactive) | 63.3 | 129% (inactive) | -1.49% (inactive) | 2% (inactive) | 2.25% (inactive) | 13.9% (inactive) | -1.19% (inactive) | 106% (inactive) | 0.74 (active) | 6% (inactive) | 13.9% (inactive) | – |
| CCc1cc2c(=O)c(-c3ccc(F)cc3)c(C)oc2cc1OCC(=O)O | 107% (inactive) | 98.3% (inactive) | 104% (inactive) | 88.1% (inactive) | 100% (inactive) | 70.6 | 168% (inactive) | 6.81% (inactive) | -3% (inactive) | -3.44% (inactive) | -6.22% (inactive) | 0.76% (inactive) | 104% (inactive) | 0.43 (active) | -6% (inactive) | 30.5% (inactive) | – |
| Cc1ccc(CSCC(=O)NCCCN2CCOCC2)cc1 | 100% (inactive) | 96.2% (inactive) | 95.4% (inactive) | 92.7% (inactive) | 96.4% (inactive) | 67.8 | 243% (inactive) | -4.6% (inactive) | -4% (inactive) | -1.57% (inactive) | -6.22% (inactive) | 1.78% (inactive) | 104% (inactive) | 0.33 (inactive) | -6% (inactive) | 3.18% (inactive) | – |
| CCOC(=O)Cc1c(C)nc(N)[nH]c1=O | 101% (inactive) | 95.1% (inactive) | 102% (inactive) | 91.4% (inactive) | 94.3% (inactive) | 64.8 | 276% (inactive) | -1.49% (inactive) | 3% (inactive) | -4.96% (inactive) | -8.2% (inactive) | -0.76% (inactive) | 107% (inactive) | 0.52 (active) | 15% (inactive) | 22.7% (inactive) | – |
| CCOC(=O)c1cccc(C(=O)OCC)n1 | 102% (inactive) | 98.3% (inactive) | 100% (inactive) | 84.1% (inactive) | 95.7% (inactive) | 62.1 | 28.3% (inactive) | -2.53% (inactive) | 0% (inactive) | -0.16% (inactive) | 5.21% (inactive) | -1.45% (inactive) | 103% (inactive) | 0.68 (active) | 5% (inactive) | 29.6% (inactive) | – |
| CNC[C@H](O)c1ccc(O)c(O)c1 | 107% (inactive) | 95.9% (inactive) | 107% (inactive) | 97.4% (inactive) | 103% (inactive) | 43.9 | 162% (inactive) | -25.4% (inactive) | – | – | 2.4% (inactive) | 2.95% (inactive) | 103% (inactive) | -0.24 (inactive) | 9% (inactive) | -8.27% (inactive) | 108% (inactive) |
| COc1ccc(-c2cc3cc(OC)c(OC)cc3c(C)n2)cc1 | 103% (inactive) | 105% (inactive) | 102% (inactive) | 90.3% (inactive) | 90.7% (inactive) | 53.2 | 149% (inactive) | 5.36% (inactive) | 6% (inactive) | – | 1.41% (inactive) | 1.33% (inactive) | 106% (inactive) | -0.09 (inactive) | -2% (inactive) | -8.27% (inactive) | 96% (inactive) |
| COC(=O)c1ccccc1OCCOCCOc1cccc2ccc(C)nc12 | 106% (inactive) | 103% (inactive) | 99.8% (inactive) | 90.3% (inactive) | 100% (inactive) | 49.8 | 145% (inactive) | 14.7% (inactive) | 2% (inactive) | – | -2.13% (inactive) | 4.14% (inactive) | 103% (inactive) | -0.05 (inactive) | 9% (inactive) | -13.1% (inactive) | 116% (inactive) |
| CCOc1ccccc1OCCOc1ccc(F)cc1 | 101% (inactive) | 98.3% (inactive) | 100% (inactive) | 88.1% (inactive) | 91.1% (inactive) | 63.4 | 193% (inactive) | -30.5% (inactive) | 0% (inactive) | 7.79% (inactive) | 0.71% (inactive) | -0.31% (inactive) | 104% (inactive) | 0.24 (inactive) | 1% (inactive) | 12% (inactive) | – |
| CC1(C)OC2OC(C(=O)N/N=C/c3ccccc3F)C3OC(C)(C)OC3C2O1 (configuration not stated) | 100% (inactive) | 106% (inactive) | 97.9% (inactive) | 101% (inactive) | 101% (inactive) | 53.1 | 164% (inactive) | 12.8% (inactive) | 1% (inactive) | – | 0.54% (inactive) | 1.25% (inactive) | 96.5% (inactive) | 0.52 (active) | 9% (inactive) | -13.1% (inactive) | 103% (inactive) |
| CC(=O)Nc1nc(CCC(C)C)cc2c1c(=O)oc1ccccc12 | 102% (inactive) | 98.3% (inactive) | 100% (inactive) | 96% (inactive) | 88.6% (inactive) | 60.5 | 77.6% (inactive) | 1.62% (inactive) | 0% (inactive) | -19.1% (inactive) | 2.41% (inactive) | 0.7% (inactive) | 75.5% (inactive) | 0.39 (inactive) | -8% (inactive) | 16.9% (inactive) | – |
| C#C[C@]1(O)CC[C@H]2[C@@H]3CCC4=C(CCC(=O)C4)[C@H]3CC[C@@]21C | 97.1% (inactive) | 92.8% (inactive) | 94.9% (inactive) | 129% (inactive) | 98.7% (inactive) | 55.6 | 188% (inactive) | 2.56% (inactive) | 2% (inactive) | – | 1.1% (inactive) | 5.28% (inactive) | 102% (inactive) | -0.2 (inactive) | 7% (inactive) | -0.2% (inactive) | 95.1% (inactive) |
| Clc1ccccc1CN1CCc2sccc2C1 | 100% (inactive) | 104% (inactive) | 99.6% (inactive) | 118% (inactive) | 119% (inactive) | 64.6 | 233% (inactive) | 6.55% (inactive) | -1% (inactive) | – | 59.3% (active) | 0.39% (inactive) | 102% (inactive) | 0 (inactive) | 0% (inactive) | -4.99% (inactive) | 87.2% (inactive) |
| Cn1c(=O)[nH]c(=O)c2c1ncn2CCN1CCOCC1 | 103% (inactive) | 98.3% (inactive) | 96.6% (inactive) | 82.2% (inactive) | 97.3% (inactive) | 63.6 | 288% (inactive) | -3.57% (inactive) | -4% (inactive) | -4.41% (inactive) | -3.3% (inactive) | 0.49% (inactive) | 102% (inactive) | 0.08 (inactive) | 16% (inactive) | 62.8% (active) | – |
| CC[N+](C)(CC)CCOC(=O)C(O)(c1ccccc1)C1CCCCC1 (configuration not stated) | 101% (inactive) | 103% (inactive) | 105% (inactive) | 105% (inactive) | 103% (inactive) | 57.8 | 175% (inactive) | -32.9% (inactive) | -3% (inactive) | – | -1.88% (inactive) | 6.06% (inactive) | 98.5% (inactive) | -0.01 (inactive) | -1% (inactive) | 0% (inactive) | 102% (inactive) |
| COc1ccc(OC)c(-n2c(Cn3c(-c4ccccn4)nc4ccccc43)n[nH]c2=S)c1 | 98.5% (inactive) | 101% (inactive) | 93% (inactive) | 90.3% (inactive) | 91.8% (inactive) | 62.6 | 144% (inactive) | 7.22% (inactive) | 1% (inactive) | – | 6.75% (inactive) | -0.2% (inactive) | 105% (inactive) | 0.44 (active) | -8% (inactive) | -9.89% (inactive) | 97.4% (inactive) |
| CCOc1ccc(CCn2c(-c3ccco3)nc3ccccc3c2=O)cc1OCC | 100% (inactive) | 106% (inactive) | 94.2% (inactive) | 92.7% (inactive) | 92.6% (inactive) | 62.6 | 258% (inactive) | -18.1% (inactive) | 1% (inactive) | 2.8% (inactive) | 3.57% (inactive) | -0.47% (inactive) | 91.2% (inactive) | 0.27 (inactive) | 20% (inactive) | 0.24% (inactive) | – |
| CC(C)C[C@H](NC(=O)[C@@H]1Cc2ccccc2CN1C(=O)OC(C)(C)C)C(=O)NCC1CCC(C(=O)O)CC1 (some centres not stated) | 99.3% (inactive) | 95.9% (inactive) | 105% (inactive) | 92.3% (inactive) | 99.9% (inactive) | 59.9 | 257% (inactive) | 1.62% (inactive) | 3% (inactive) | – | -3.49% (inactive) | -10.3% (inactive) | 101% (inactive) | -0.12 (inactive) | 7% (inactive) | -27.6% (inactive) | 93.6% (inactive) |
| Oc1c(Cl)cc(Cl)c(Cl)c1Cc1c(O)c(Cl)cc(Cl)c1Cl | 107% (inactive) | 113% (inactive) | 108% (inactive) | 96.8% (inactive) | 93.1% (inactive) | 51.2 | 24.1% (active) | 7.43% (inactive) | -1% (inactive) | – | – | 0.14% (inactive) | 105% (inactive) | 0.19 (inactive) | 8% (inactive) | 0.82% (inactive) | 79.3% (inactive) |
